Results taken from PubChem BioAssay AID1159580 (chemical genetic matrix, 2015).
The campaign covered roughly 5,500 compounds. About 2,000 (36%) were called active. Inconclusive results (about 18%) are left out. Cut-off read from the data, not from the text of the source: active = normalized growth mostly below about 0.91 (no sharp cut-off); inconclusive = no clear call, values can overlap the other calls; inactive = mostly above about 0.92. The list shows a part of the results.

Assay: chemical genetic growth profiling, strain panel (AID 1159580);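 note: tested at 20 µM; growth read once vehicle control cultures reached saturation at 30 °C; 1 = growth at the plate median or of vehicle wells; lower values mean less growth of the strain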
Details: growth OD
[1] = S. cerevisiae deletion strains, locus YGR078C, strain PAC10, hits give low values
[2] = S. cerevisiae deletion strains, locus YMR307W, strain GAS1, hits give low values
[3] = S. cerevisiae deletion strains, locus YNL153C, strain GIM3, hits give low values
[4] = S. cerevisiae deletion strains, locus YNL322C, strain KRE1, hits give low values
[5] = S. cerevisiae deletion strains, locus YPL055C, strain LGE1, hits give low values
[6] = S. cerevisiae deletion strains, locus YPL241C, strain CIN2, hits give low values
[7] = S. cerevisiae deletion strains, locus YAL013W, strain DEP1, hits give low values
[8] = S. cerevisiae deletion strains, locus YBR229C, strain ROT2, hits give low values
[9] = S. cerevisiae deletion strains, locus YCL061C, strain MRC1, hits give low values
[10] = S. cerevisiae deletion strains, locus YDL101C, strain DUN1, hits give low values
[11] = S. cerevisiae deletion strains, locus YDR150W, strain NUM1, hits give low values
[12] = S. cerevisiae deletion strains, locus YEL061C, strain CIN8, hits give low values
[13] = S. cerevisiae deletion strains, locus YHR030C, strain SLT2, hits give low values
[14] = S. cerevisiae deletion strains, locus YHR087W, strain rtc3, hits give low values
[15] = S. cerevisiae deletion strains, locus YJR043C, strain POL32, hits give low values
[16] = S. cerevisiae deletion strains, locus YJR075W, strain HOC1, hits give low values
[17] = S. cerevisiae deletion strains, locus YKL190W, strain CNB1, hits give low values
[18] = S. cerevisiae deletion strains, locus YLR039C, strain RIC1, hits give low values
[19] = S. cerevisiae deletion strains, locus YLR058C, strain SHM2 (second series), hits give low values
[20] = S. cerevisiae deletion strains, locus YLR085C, strain ARP6, hits give low values
[21] = S. cerevisiae deletion strains, locus YLR262C, strain YPT6, hits give low values
[22] = S. cerevisiae deletion strains, locus YML094W, strain GIM5, hits give low values
[23] = S. cerevisiae deletion strains, locus YMR219W, strain ESC1, hits give low values
[24] = S. cerevisiae deletion strains, locus YMR263W, strain SAP30, hits give low values
[25] = S. cerevisiae deletion strains, locus YNL298W, strain CLA4 (second series), hits give low values
[26] = S. cerevisiae deletion strains, locus YNR030W, strain Alg12, hits give low values
[27] = S. cerevisiae deletion strains, locus YPR135W, strain CTF4, hits give low values

Measured: normalized growth

OCc1cnc[nH]1
inactive: S. cerevisiae deletion strains, locus YAL040C, strain CLN3, hits give low values 0.98 | S. cerevisiae deletion strains, locus YCL061C, strain MRC1 (second series), hits give low values 1 | S. cerevisiae deletion strains, locus YDR363W, strain ESC2, hits give low values 1.01 | S. cerevisiae deletion strains, locus YER002W, strain NOP16, hits give low values 1.03 | [1] 1.01 | S. cerevisiae deletion strains, locus YGR229C, strain SMI1, hits give low values 0.987 | [2] 1 | [3] 1.05 | S. cerevisiae deletion strains, locus YNL175C, strain NOP13, hits give low values 1.02 | S. cerevisiae deletion strains, locus YNL197C, strain WHI3, hits give low values 1.01 | S. cerevisiae deletion strains, locus YNL224C, strain SQS1, hits give low values 1.01 | [4] 1 | S. cerevisiae deletion strains, locus YOR083W, strain WHI5 (second series), hits give low values 0.989 | [5] 1.01 | [6] 1.01

N#Cc1c(F)cccc1Oc1ccc(F)cc1
inactive: [7] 0.999 | [8] 0.957 | [9] 1.01 | [10] 0.98 | S. cerevisiae deletion strains, locus YDL134C, strain PPH21, hits give low values 0.986 | [11] 0.941 | [12] 0.966 | [1] 0.971 | [13] 0.848 | [14] 0.948 | [15] 0.999 | [16] 0.946 | [17] 0.972 | [18] 0.851 | [19] 0.979 | [20] 0.941 | [21] 0.907 | [22] 0.97 | [23] 0.971 | [24] 0.998 | [2] 0.891 | [3] 0.991 | [25] 0.928 | [4] 0.962 | [26] 0.986 | [5] 0.956 | [6] 0.978 | [27] 0.905

N#Cc1ncc(C(F)(F)F)cc1Oc1ccc(Cl)cc1
active: [7] 0.921 | [8] 0.789 | [9] 0.898 | [10] 0.868 | [11] 0.799 | [12] 0.903 | [1] 0.708 | [14] 0.745 | [15] 0.911 | [16] 0.594 | [17] 0.842 | [18] 0.694 | [19] 0.829 | [20] 0.595 | [21] 0.658 | [23] 0.814 | [3] 0.892 | [25] 0.709 | [4] 0.849 | [26] 0.737 | [5] 0.751 | [6] 0.844 | S. cerevisiae strains, strain wild type, hits give low values 0.851
inactive: [13] 0.843 | [22] 0.907 | [24] 0.913 | [2] 1.01 | [27] 0.889
